Measurements taken from PubChem BioAssay (NCI).
Several values for one entry are separate records, joined by “and”; a condition that tells them apart may be missing. Equal entries are not always repeated. Compounds without any hit were thinned out: in the full panel of roughly 79,000, 15% have a hit. Activity calls are given as the source filed them. Rule as the data show it: active = growth inhibition above about 70%; inactive = the rest.

How the values were obtained:
[1] = NCI Yeast Anticancer Drug Screen. Data for the rad50 strain (AID 155);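 also: 0% = growth of vehicle-only cultures of the same strain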; conditions: S. cerevisiae rad50 strain growth inhibition, active compounds read high; at 50.0 µM unless noted
In short: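 Cells are treated with compound, grown, and their growth is then scored against vehicle-only cultures of the same repair-deficient yeast strain.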

[2] = NCI Yeast Anticancer Drug Screen. Data for the mec2-1 strain (AID 157); conditions: S. cerevisiae mec2-1 strain, active compounds read high; at 50.0 µM unless noted
In short: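 Yeast mec2-1 mutant treated with compound. Readout: growth inhibition vs vehicle controls.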

[3] = NCI Yeast Anticancer Drug Screen. Data for the sgs1 mgt1 strain (AID 161);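 also: 0% = growth of cultures given vehicle only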; conditions: S. cerevisiae sgs1 mgt1 strain, active compounds read high; at 50.0 µM unless noted
In short: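 Read-out: growth inhibition vs vehicle controls. Cells: mutant yeast strain deficient in DNA damage repair.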

[4] = NCI Yeast Anticancer Drug Screen. Data for the cln2 rad14 strain (AID 165);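 also: 0% = growth equal to vehicle treated cultures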; conditions: S. cerevisiae cln2 rad14 strain, active compounds read high; at 50.0 µM unless noted
In short: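 cln2 rad14 yeast strain; compound exposure; growth inhibition read vs vehicle controls.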

[5] = NCI Yeast Anticancer Drug Screen. Data for the bub3 strain (AID 167); conditions: S. cerevisiae bub3 mutant strain, active compounds read high; at 50.0 µM unless noted
In short: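 Part of a panel of yeast mutants defective in DNA damage repair or cell cycle regulation. Each strain is grown with compound, and inhibition is calculated relative to solvent-treated cultures.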

[6] = NCI Yeast Anticancer Drug Screen. Data for the mlh1 rad18 strain (AID 175); conditions: S. cerevisiae mlh1 rad18 strain growth inhibition, active compounds read high; at 50.0 µM unless noted
In short: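 Yeast w/ defined DNA-repair lesions; compound exposure; growth vs vehicle controls → % inhibition.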

Measured: growth inhibition

CC(=O)CC(=O)c1ccc(C(=O)CC(C)=O)cc1.[Fe]
inactive: [1] -8.1% | [2] -2.35% | [3] -8.3% | [4] 11.7% | [5] 14.4% | [6] 2.15%

O=Nc1ccc2ccccc2c1N=Nc1ccccc1C(=O)O
active: [2] 72.5%
inactive: [1] 20.5% | [3] 45.6% | [4] 14.3% | [5] 53% | [6] 35.8%

Cc1ccc(C2=NN(c3ccccc3)C(c3ccccc3)C2NC2CCCCC2)cc1 (configuration not stated)
inactive: [1] 41.1% | [2] -12.3% | [3] 19.6% | [4] -27.4% | [5] 0.5% | [6] 10.3%

N=c1oc2ccc(Cl)cc2cc1C(=O)Nc1ccccc1
inactive: [1] 32.2% | [2] 32.7% | [3] -10.6% | [4] 14.1% | [5] 15.6% | [6] -35%

COc1ccc2c(c1)OC[C@@H]1c3cc(NC(=O)c4ccccc4)c(OCc4ccccc4)cc3N(S(=O)(=O)c3ccccc3)[C@H]21
inactive: [1] -23.9% | [2] -13.9% | [3] -2.1% | [4] -2.5% | [5] -9% | [6] 9.4%

Cc1ccc([N+](=O)[O-])cc1NC(=O)Sc1ccc(C(C)(C)C)cc1C
inactive: [1] 5.2% | [2] 6.9% | [3] 4.65% | [4] -11.4% | [5] 3.4% | [6] 8.8%

O=C1OC(c2ccccc2)Cc2ccccc21 (configuration not stated)
inactive: [1] -20.2% | [2] -10.8% | [3] -22.1% | [4] 4.55% | [5] 3.15% | [6] -9.9%

CC1C(c2ccccc2)OCCN1C(N)=S (configuration not stated)
inactive: [1] 21.9% | [2] 1% | [3] 52.4% | [4] 17.9% | [5] 24.1% | [6] 23.3%

CC(=O)c1cc2c(cc1O)oc1c(C)ccc(C)c12
inactive: [1] 20.8% | [2] -3.4% | [3] 5.55% | [4] 18.2% | [5] -29.7% | [6] -13.8%

CCc1ccc(NS(=O)(=O)c2ccc(OC)cc2)cc1
inactive: [1] 37.9% | [2] 63.5% | [4] 25.9% | [5] 43.4%
active: [3] 80.2% | [6] 75.7%

O=C1CN2CCC1C/C2=C\c1ccnc2c(Cl)cc(Cl)cc12 (configuration not stated)
inactive: [1] 7.75% | [2] -7.55% | [3] -0.9% | [4] -3.4% | [5] -12% | [6] 19.2%

O=c1c2cc(Cl)ccc2c2ccc(Cl)cc2c(=O)n1-c1ccc2c(c1)Cc1ccccc1-2
inactive: [1] 1.65% | [2] -0.2% | [3] -1.7% | [4] -10.6% | [5] 8.8% | [6] -3.4%

CN(Cc1cnc2nc(N)nc(N)c2n1)c1ccc(C(=O)NC(CCC(=O)OCc2c(Cl)cccc2Cl)C(=O)OCc2c(Cl)cccc2Cl)cc1 (configuration not stated)
inactive: [1] 17.1% | [2] 9.2% | [3] 28.5% | [4] 36.2% | [5] 22.1% | [6] 24.5%

CCOc1ccccc1NC(=O)/C(=N\NC(C)(C)C)C1C(=O)Nc2ccccc2S1=O (configuration not stated)
inactive: [1] -4.3% | [2] -27.9% | [3] -9.85% | [4] 9.2% | [5] -6.9% | [6] 10.1%

Cc1cccc(C(=O)NNC(=O)C(=O)NNC(=O)c2cccc(C)c2)c1
inactive: [1] 3.6% | [2] 43.6% | [3] -3.1% | [4] -0.05% | [5] 24.6% | [6] 26.9%

Cc1cc2c(C(C)C)c(O)c(O)c(C=NC(C)c3ccccc3)c2c(O)c1-c1c(C)cc2c(C(C)C)c(O)c(O)c(C=NC(C)c3ccccc3)c2c1O (configuration not stated)
inactive: [1] 18.2% | [2] 7.35% | [3] 15.3% | [4] 11.9% | [5] 30.9% | [6] 7.95%

c1ccc(Nc2ccccc2)cc1 (tested in a mixture with another compound)
inactive: [1] 3.1% | [2] 20.2% | [3] 1.95% | [4] 1.6% | [5] 38.7% | [6] 9.8%

COC(=O)c1cc(C)n(C)c(=O)c1CN
inactive: [1] -6.4% | [2] 4.85% | [3] -8.6% | [4] -22.4% | [5] -8.8% | [6] 0.8%

Nc1nnc2nc(CC(=O)c3ccc(Cl)c(Cl)c3)/c(=C/C(=O)c3ccc(Cl)c(Cl)c3)n12
inactive: [1] 11.5% | [2] 12.3% | [3] -12.3% | [4] 17.2% | [5] 1.7% | [6] -10.2%

Cc1cc(S(=O)(=O)Nc2nc(N)nc(N3N=CCC3C)n2)c(SCC(=O)O)cc1Cl (configuration not stated)
inactive: [1] -16% | [2] 6.25% | [3] 4.7% | [4] -7% | [5] -1.55% | [6] 2.1%

O=C(O)c1ccccc1SSc1ccccc1C(=O)O
inactive: [1] 10.2% and -7.05% | [2] 16.4% and -6.5% | [3] -6.6% and 3.3% | [4] 4% and -26.9% | [5] 9% and -0.65% | [6] 7.85% and 9.6%

CC(O)CNC1=CC(=O)C(=O)c2ccccc21 (configuration not stated)
inactive: [1] -13.3% | [2] -26.1% | [3] 4.8% | [4] 4.3% | [5] 20.4% | [6] -20.6%

CCOC(=O)C(Cc1ccc(Cl)cc1)(NC(C)=O)C(=O)OCC
inactive: [1] -1.25% | [2] -13.6% | [3] -4.25% | [4] -23.9% | [5] 14.4% | [6] -10.4%

CCOC(=O)CCC(Br)(Br)Br
inactive: [1] 10% | [2] 16% | [3] 1.7% | [4] 12.8% | [5] 4.6% | [6] 10.2%

CS(=O)CCC1C(=O)OC(C(C)(C)C)N1C(=O)c1ccccc1 (configuration not stated)
inactive: [1] 8.25% | [2] 3.65% | [3] 4.55% | [4] -12.3% | [5] -0.85% | [6] -0.4%

C=CC[Si](CC=C)(OCC)OCC
inactive: [1] 9.65% | [2] -21.9% | [3] 7.05% | [4] 20.7% | [5] -6.9% | [6] 23.2%

CCCCCP(=O)(O)O.[Cu+2]
inactive: [1] -41.4% | [2] -39.6% | [3] -9.9% | [4] -40% | [5] -31.6% | [6] -14.2%

O=C1C(NCCc2cc(Br)c(O)c(Br)c2)=CC(=O)c2ncccc21
inactive: [1] 31.9% | [2] 37% | [3] 33.9% | [4] 18.2% | [5] 34% | [6] 28.4%

Cc1ccc2c(c1)C1(c3ccc(Cl)cc3Cl)Oc3ccc(C)cc3C(c3ccc(Cl)cc3Cl)(O2)O1
inactive: [1] -1.5% | [2] 1.5% | [3] 3.1% | [4] -4.65% | [5] -2.7% | [6] 16.6%

O=S1(=O)C(c2ccccc2)=C1c1ccccc1
inactive: [1] -6.95% | [2] 6.55% | [3] 8.6% | [4] 24.6% | [5] -11.7% | [6] 17.6%

CS(=O)(=O)c1ccc(/C(=N/N)c2ccccc2)cc1
inactive: [1] 1.65% | [2] 9.65% | [3] 9.2% | [4] 28.2% | [5] 13.5% | [6] 17.4%

Cc1cc(=O)[nH]c(NNC(C#N)c2ccc(O)cc2)n1 (configuration not stated)
inactive: [1] -26% | [2] -51.3% | [3] -48.4% | [4] -7.6% | [5] -18.6% | [6] -41.8%

Nc1nc(-c2ccco2)cc(-c2ccco2)n1
inactive: [1] -23.4% | [2] -23.2% | [3] -18.8% | [4] 12.8% | [5] -20.1% | [6] -31.1%

C=C(C)C1CCC2(C)C1CCC1(C)C2CCC2C3(C)C4OC(OC4=O)C(C)(C)C3CCC21C (configuration not stated)
inactive: [1] -0.8% | [2] -20% | [3] 11.8% | [4] 0.1% | [5] 17.6% | [6] -53%

COC(=O)c1ccccc1NC(=O)Cc1ccccc1
inactive: [1] -0.5% | [2] -27.1% | [3] 15.9% | [4] -5.65% | [5] 37.2% | [6] -15.7%

Cc1c(CCCl)c(N=P(c2ccccc2)(c2ccccc2)c2ccccc2)n2c(nc3ccccc32)c1C#N
inactive: [1] 29.1% | [2] -2.1% | [3] -7.75% | [4] 12.5% | [5] -5.05% | [6] 18.6%

CCCN(CCC)C(=O)c1ccccc1C
inactive: [1] 9.5% | [2] -2% | [3] 6.65% | [4] -14.1% | [5] 18.4% | [6] 2.9%
